From PubChem BioAssay
Pf growth 96h: P. falciparum growth inhibition at 96 hours. P. falciparum luciferase reporter growth, 96 h. Potency, µM (doses to about 28.7 µM), actives largely listed as inhibitors. hit rate 6.9% among 320,000. AID 504834
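Compounds incubated with erythrocytes infected by luciferase-expressing P. falciparum (2% hematocrit, 0.05% parasitemia final) for 96 hours, 37 C in 5% CO2. Growth inhibition scored as decreased luciferase luminescence.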
AmpC inh detg: blocks E. coli AmpC beta-lactamase in detergent assay; AmpC hydrolysis of nitrocefin, absorbance 480 nm, 0.01% Triton; Potency, µM (doses to about 114 µM), most hits filed as inhibitors; hit rate 0.041% among 370,000; also: nearly all actives have a fitted effect of over 25% in size
Target sequence (P00811 whole entry, looked up): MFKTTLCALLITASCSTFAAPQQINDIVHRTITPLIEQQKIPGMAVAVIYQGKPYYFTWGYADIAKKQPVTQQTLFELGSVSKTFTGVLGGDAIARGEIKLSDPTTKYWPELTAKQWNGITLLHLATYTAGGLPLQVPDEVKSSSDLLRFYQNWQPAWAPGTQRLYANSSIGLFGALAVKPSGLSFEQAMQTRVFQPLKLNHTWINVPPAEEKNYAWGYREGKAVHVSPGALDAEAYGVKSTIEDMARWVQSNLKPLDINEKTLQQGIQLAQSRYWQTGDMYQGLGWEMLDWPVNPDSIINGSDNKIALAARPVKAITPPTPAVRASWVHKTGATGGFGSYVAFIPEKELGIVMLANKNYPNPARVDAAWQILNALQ
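AmpC (5.3 nM in the dispensed reagent) in 20 mM phosphate pH 7.0 with 0.01% (detergent screen) or 0.0001% Triton X-100 was preincubated with compounds for 15 min at room temperature. Nitrocefin was then added from an 800 uM solution, and hydrolysis was followed at 480 nm.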
SARS PLP yeast: SARS-CoV PLP inhibition in yeast | hit rate 0.19% among 330,000 | Potency, µM (top dose mostly 32.9 µM), most hits filed as activators | S. cerevisiae expressing SARS-CoV PLpro, growth rescue; calls by dose curve; also: nearly all actives have a fitted effect of over 55% in size
Sm TGR block: inhibitors of Schistosoma mansoni thioredoxin glutathione reductase. Q962Y6. purified TGR, DTNB reduction, TNB absorbance 405 nm. Potency, µM (top dose mostly 114 µM), most hits filed as inhibitors. hit rate 3% among 360,000; also: nearly all actives have a fitted effect of over 60% in size
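First, TGR (20 nM dispensed) and NADPH were mixed with compound. Second, a 15 min room-temperature incubation followed. Third, further NADPH and then DTNB were added to start the reaction. Finally, TNB absorbance was monitored kinetically.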
AmpC no deterg: blocks E. coli AmpC beta-lactamase in detergent-free assay; hit rate 0.52% among 330,000; AID 485341; Potency, µM (highest dose often 57.1 µM), most hits filed as inhibitors; P00811; AmpC nitrocefin hydrolysis, absorbance 480 nm, 0.0001% Triton; also: nearly all actives have a fitted effect of over 20% in size
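20 mM phosphate pH 7.0 + 0.01% (detergent screen) or 0.0001% Triton X-100; 5.3 nM AmpC reagent; cpd preinc 15 min RT; nitrocefin (800 uM stock) to start; A480 q20 s × 4 min; Activity was normalised to no-enzyme and no-compound control wells.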
Pf growth 48h: P. falciparum growth inhibition at 48 hours (one generation); Potency, µM (top dose mostly 28.7 µM), usual class: inhibitors; hit rate 5.9% among 310,000; P. falciparum luciferase growth in erythrocytes, 48 h
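A one-generation exposure of luciferase-tagged malaria parasites in RPMI 1640/Albumax erythrocyte culture, 37 C and 5% CO2. Inhibition is inferred from decreased luminescence after adding detection reagent.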
Large screens that a line does not name were inactive. Most compounds without a hit are left out; they make up all but 12% or so of the library. Unless noted, calls follow the shape of the dose curve; as a rule, active = well fitted curve in the direction sought with a large enough effect; inconclusive = small, poorly fitted or top-dose-only effect, or another doubt; inactive = no such curve, though single readings can be large; an effect the other way counts as inactive or inconclusive.

O=C(Cn1nc(C(F)(F)F)c2c1CCCC2)Nc1ccc(Br)cc1	none (no result: Pf growth 96h, SARS PLP yeast, AmpC no deterg, Pf growth 48h)
Cn1c2ccccc2c(=O)c2ccc(C#Cc3ccccn3)cc21	Pf growth 96h 10µM, AmpC inh detg inconclusive, Sm TGR block 32µM, Pf growth 48h inconclusive
COc1ccc(CCNC(=O)/C=C/c2cc(OC)c(OC)c(OC)c2)cc1OC	Pf growth 96h inconclusive
Cc1ccc(S(=O)(=O)N(CC(=O)NC2CCCC2)c2cccc(C)c2)cc1	Pf growth 96h inconclusive, SARS PLP yeast inconclusive, Pf growth 48h inconclusive
CCCCOc1ccc(C(=O)Nc2ccc(N3CCN(C(=O)C(C)C)CC3)cc2)cc1	Pf growth 48h 9.28µM (no result: Pf growth 96h)
COc1cc2c(cc1OC)[C@@H]1O[C@](CCCCN3C(=O)c4ccccc4C3=O)(C2)Oc2cc(C)n(-c3ccccc3)c(=O)c21	Pf growth 96h inconclusive, Pf growth 48h 1.1µM
COc1ccc(C2CC(=O)OC3=C2C(=O)CC(C)(C)C3)c(OC)c1 (stereo not drawn)	Pf growth 96h inconclusive, AmpC inh detg inconclusive, Pf growth 48h 10.4µM
O=C(/C=C/c1ccco1)Nc1ccc(F)cc1	Sm TGR block 7.1µM
CCn1c(C)nc2cc(C(=O)N/N=C/c3cccc(O)c3O)ccc21	Pf growth 96h inconclusive, Pf growth 48h 10µM
O=C(CN1C(=O)CCc2cc(S(=O)(=O)N3CCCCC3)ccc21)NCc1ccc(Cl)cc1	none (no result: Pf growth 96h, SARS PLP yeast, AmpC no deterg, Pf growth 48h)
O=C(Nc1ccc(Oc2ccccc2)nc1)C1CCN(Cc2cccc(F)c2)CC1	AmpC inh detg inconclusive, Pf growth 48h inconclusive
CCOc1ccc(S(=O)(=O)Nc2ccc(C(=O)NCC3(N4CCCCC4)CCCCC3)cc2)cc1	Pf growth 96h 1.17µM, Pf growth 48h 3.29µM
O=C(NCCCN1CCCC1=O)c1cc2nc(-c3ccco3)cc(C(F)(F)F)n2n1	SARS PLP yeast 22.4µM
CCSc1cc(N2CCCC2)nc(-c2ccc(Cl)cc2)n1	none
Nc1c(C(=O)NCc2ccco2)c2nc3ccccc3nc2n1Cc1ccccc1	Pf growth 96h inconclusive, Sm TGR block 28.2µM, Pf growth 48h inconclusive
CC1(C)OC(=O)C(=NNc2ccc(Br)cc2)C(=O)O1	AmpC inh detg inconclusive
CN(C)C(=O)CN1CCN(C(=O)CCl)CC1	Pf growth 96h inconclusive, AmpC inh detg inconclusive, Sm TGR block 44.7µM
CC(=O)c1ccc(OCC(=O)NCC2(N3CCCCC3)CCCCC2)cc1	Pf growth 96h inconclusive, Pf growth 48h inconclusive
NC(=O)OC[C@@H]1[C@H](NC(=O)/C(=N/OCC(=O)O)c2csc(N)n2)C(=O)N1S(=O)(=O)O	Pf growth 96h 0.426µM, Pf growth 48h inconclusive (no result: AmpC inh detg, SARS PLP yeast, Sm TGR block, AmpC no deterg)
CCOC(=O)C1=NN(c2ccc(C)cc2)CC1C(=O)OC (stereo not drawn)	Pf growth 96h 5.9µM, AmpC inh detg inconclusive
Cc1ccc(N2C(=O)N3[C@H](c4ccc(F)cc4)[C@@H]4C(=O)N(C5CCCCC5)C(=O)[C@@H]4[C@]3(Cc3ccccc3)C2=O)cc1	Pf growth 96h 12µM, AmpC inh detg inconclusive
CCOC(=O)C1CCCN(C(=O)CCCn2c(=O)c3cccn3c3cccnc32)C1 (stereo not drawn)	Pf growth 96h inconclusive
Cc1cc(C)cc(NC(=O)c2ccc([N+](=O)[O-])o2)c1	Pf growth 96h inconclusive, Sm TGR block 35.5µM, Pf growth 48h 13.1µM
Cn1cc(S(=O)(=O)c2ccccc2)c(=O)c2cc(F)c(N3CCCCCC3)cc21	AmpC inh detg inconclusive (no result: Pf growth 96h, SARS PLP yeast, AmpC no deterg, Pf growth 48h)
COc1cc([N+](=O)[O-])ccc1NC(=O)Cc1ccccc1	none (no result: Sm TGR block)
COc1ccccc1NS(=O)(=O)c1cccc(C(=O)NCC(c2ccco2)N2CCCC2)c1 (stereo not drawn)	Pf growth 96h 14.7µM, Pf growth 48h 11.7µM
COc1ccc(C(=O)c2nc3ccccc3n2C(C)C)cc1OC	none
COc1ccc(CCn2c(=N)c(C(=O)NC3CCCC3)cc3c(=O)n4ccccc4nc32)cc1OC	Pf growth 96h 3.29µM, Pf growth 48h 4.15µM
Cn1nc(C(=O)Nc2ccc(S(=O)(=O)N3CCCCC3)cc2)c2ccccc2c1=O	Pf growth 96h 8.3µM, AmpC inh detg inconclusive, Pf growth 48h inconclusive
CCOc1ccc(NC(=O)c2cnn(-c3ccc(C)c(C)c3)c2C2CCN(C(=O)OC(C)(C)C)CC2)cc1	none (no result: Pf growth 96h, SARS PLP yeast, AmpC no deterg, Pf growth 48h)
Cc1ccsc1C(=O)C1CCCN(Cc2cccc(OCCO)c2)C1 (stereo not drawn)	none
Cc1noc(C)c1CSCC(=O)Nc1ccc(S(=O)(=O)C(F)F)cc1	Pf growth 96h 4.65µM
CCN(CC)C(=O)CSc1nc2ccc(NC(=O)CSc3nnc(COc4ccccc4C)n3C)cc2s1	Pf growth 96h 9.3µM, AmpC inh detg inconclusive, Pf growth 48h inconclusive
COCCNC(=O)CCn1c(=O)c2cc(OC)c(OC)cc2n(CC(=O)Nc2ccc(F)c(Cl)c2)c1=O	none (no result: Pf growth 96h, SARS PLP yeast, AmpC no deterg, Pf growth 48h)
CCCOc1ccc(C2c3c(oc4ccccc4c3=O)C(=O)N2CCCN2CCOCC2)cc1 (stereo not drawn)	Pf growth 96h inconclusive, Sm TGR block 35.5µM, Pf growth 48h inconclusive
CCc1nnc(NC(=O)COc2ccccc2[N+](=O)[O-])s1	none
COc1ccccc1CNC(=O)C1CCN(S(=O)(=O)c2cccc([N+](=O)[O-])c2)CC1	none
CCCCC#Cc1cncc(C(=O)NN)c1	none
CC(=O)c1ccc(NC(=O)c2ccc([N+](=O)[O-])o2)cc1	Sm TGR block 28.2µM
Cc1ccccc1-n1nc(C)c2c(C(=O)NN)cc(-c3ccncc3)nc21	Pf growth 96h inconclusive
CCn1c(COc2ccccc2C)nnc1SCC(=O)CC(=O)Nc1ccccc1	Pf growth 48h 10µM
CCn1nc(C)c(CN2CCN(Cc3cccc(OC)c3)C(CCO)C2)c1C (stereo not drawn)	Pf growth 96h 12µM
CCN(CC)C(=O)c1ccc(NC(=O)c2cccc(S(=O)(=O)N3CCN(C)CC3)c2)cc1	Pf growth 96h inconclusive, Pf growth 48h inconclusive
CCCCN1C(=N)C(CC)(CC)C(=O)NC1=O	Pf growth 96h 15µM, AmpC inh detg inconclusive
O=[N+]([O-])c1ccc(O)c(/C=N/n2c(CO)nc3ccccc32)c1	Pf growth 96h 13µM, Pf growth 48h inconclusive
Cc1cc(C(C)(C)C)c(O)c(C(C)(C)C)c1	none
Nc1nonc1C(=O)NCCNCc1c(OCc2ccccc2F)ccc2ccccc12	Pf growth 48h 4.7µM (no result: Pf growth 96h)
O=C1c2ccc(-c3ccc(F)cc3OCc3ccccc3)cc2S(=O)(=O)c2cccc(C(=O)N3CCCC3)c21	Pf growth 96h inconclusive, Pf growth 48h 4.7µM
COc1ccc(NC(=O)c2cc(-c3ccco3)nc3ccccc23)cc1S(=O)(=O)N1CCOCC1	Pf growth 96h inconclusive, Sm TGR block 7.94µM, Pf growth 48h inconclusive
N#Cc1ccccc1Cn1cc(/C=C/[N+](=O)[O-])c2ccccc21	AmpC inh detg inconclusive, Pf growth 48h 9.28µM
O=C(Nc1ccc(N2CCOCC2)c(Cl)c1)c1ccc(-n2cnnc2)cc1Cl	none
